{
  "source": "the supplement of paper PMC3334620",
  "note": "The full ranking holds about 33,000 sequences; the median of “E-score (-0.5 to 0.5)” is about -0.041, and the highest 2% start at about 0.37. The list comes from a sample in which the highest values are over-represented; it also holds similar and randomly drawn sequences.",
  "data": [
    {"biological_target": "T1, Ecm22 (UniProt Q05958)", "T1 sequence": "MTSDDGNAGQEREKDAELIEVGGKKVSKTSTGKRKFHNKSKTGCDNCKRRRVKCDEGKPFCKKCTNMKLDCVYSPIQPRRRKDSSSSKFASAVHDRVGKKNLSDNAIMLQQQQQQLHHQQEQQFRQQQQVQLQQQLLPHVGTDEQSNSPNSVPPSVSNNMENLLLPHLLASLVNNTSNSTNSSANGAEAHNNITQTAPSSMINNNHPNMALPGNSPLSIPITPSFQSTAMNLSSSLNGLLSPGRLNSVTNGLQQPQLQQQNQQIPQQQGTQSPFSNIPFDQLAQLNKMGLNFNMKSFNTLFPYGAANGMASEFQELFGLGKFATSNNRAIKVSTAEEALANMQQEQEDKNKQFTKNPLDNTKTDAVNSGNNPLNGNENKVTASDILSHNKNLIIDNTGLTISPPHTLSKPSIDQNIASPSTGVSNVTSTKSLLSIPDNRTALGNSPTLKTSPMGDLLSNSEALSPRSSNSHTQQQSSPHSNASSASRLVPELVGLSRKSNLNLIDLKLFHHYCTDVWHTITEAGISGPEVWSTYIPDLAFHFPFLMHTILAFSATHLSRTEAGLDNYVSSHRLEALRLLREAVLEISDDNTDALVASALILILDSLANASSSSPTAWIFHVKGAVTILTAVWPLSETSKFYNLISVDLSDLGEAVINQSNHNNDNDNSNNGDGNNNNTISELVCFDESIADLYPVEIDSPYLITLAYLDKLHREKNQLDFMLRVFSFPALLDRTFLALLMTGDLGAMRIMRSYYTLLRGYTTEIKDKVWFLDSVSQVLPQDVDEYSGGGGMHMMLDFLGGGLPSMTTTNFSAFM", "test": "PBM E-score (8-mer binding enrichment) (E-score (-0.5 to 0.5)); higher = stronger / more preferred TF binding", "settings": "protein concentration: 200 nM; construct: GST-full length", "how_it_was_run": "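Masliner-normalised scans of fluorescent anti-GST signal were the basis for scoring. That signal came from GST-tagged yeast transcription factors applied at about 100-200 nM to double-stranded universal all-10-mer Agilent arrays on fresh or once-stripped slides. Each ungapped eight-base word, pooled with its reverse complement, received an E-score from the Universal PBM Analysis Suite.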", "values": [
      {"sequence": "GGTACAAA", "PBM E-score": -0.0856},
      {"sequence": "AGTAGTCG", "PBM E-score": 0.238},
      {"sequence": "TACATGGA", "PBM E-score": -0.119},
      {"sequence": "CCGAGCCC", "PBM E-score": 0.0573},
      {"sequence": "GCCGGTAC", "PBM E-score": 0.129},
      {"sequence": "TGTAAACA", "PBM E-score": -0.0145},
      {"sequence": "GCCACAAC", "PBM E-score": -0.055},
      {"sequence": "AGGCCCCA", "PBM E-score": -0.182},
      {"sequence": "CCGCTGAA", "PBM E-score": -0.00985},
      {"sequence": "CCCGTACA", "PBM E-score": 0.368},
      {"sequence": "AGGGACGG", "PBM E-score": -0.256},
      {"sequence": "CGCATACG", "PBM E-score": 0.385},
      {"sequence": "GGCAACCA", "PBM E-score": -0.0847},
      {"sequence": "ATAGGAAA", "PBM E-score": -0.0768},
      {"sequence": "CTCGCACC", "PBM E-score": 0.31},
      {"sequence": "CACGAGTG", "PBM E-score": 0.106},
      {"sequence": "AGAAGGCA", "PBM E-score": -0.166},
      {"sequence": "AAATCGTC", "PBM E-score": 0.127},
      {"sequence": "CAAGCTTC", "PBM E-score": 0.0567},
      {"sequence": "AGAAGACA", "PBM E-score": 0.011},
      {"sequence": "AATGGGGG", "PBM E-score": -0.268},
      {"sequence": "CCGGTACA", "PBM E-score": 0.0868},
      {"sequence": "GGAAACAA", "PBM E-score": 0.0422},
      {"sequence": "GGAACGTA", "PBM E-score": 0.353},
      {"sequence": "ACGAAAGG", "PBM E-score": 0.33},
      {"sequence": "GGAAATCC", "PBM E-score": -0.00159},
      {"sequence": "ACTCGGCT", "PBM E-score": 0.112},
      {"sequence": "GGACGACC", "PBM E-score": -0.107},
      {"sequence": "ACGAGAAT", "PBM E-score": 0.385},
      {"sequence": "CGTATAAC", "PBM E-score": 0.473},
      {"sequence": "CGGACGAG", "PBM E-score": -0.0963},
      {"sequence": "CCGACCGA", "PBM E-score": 0.203},
      {"sequence": "ATACGGAG", "PBM E-score": 0.385},
      {"sequence": "ACTCACCG", "PBM E-score": -0.0985},
      {"sequence": "GGCAACTA", "PBM E-score": -0.282},
      {"sequence": "ATGTACGG", "PBM E-score": 0.365},
      {"sequence": "CAAGGACA", "PBM E-score": -0.247},
      {"sequence": "TACTGACA", "PBM E-score": 0.0366},
      {"sequence": "AGCTACGC", "PBM E-score": 0.141},
      {"sequence": "AAAGCAGG", "PBM E-score": -0.203},
      {"sequence": "AACGAATG", "PBM E-score": 0.429},
      {"sequence": "GAAAACGA", "PBM E-score": 0.306},
      {"sequence": "CCCGTTAA", "PBM E-score": 0.256},
      {"sequence": "ACTGGCAT", "PBM E-score": -0.182},
      {"sequence": "GGACCTCA", "PBM E-score": -0.206},
      {"sequence": "GAGTCTAA", "PBM E-score": -0.115},
      {"sequence": "TGTTTAAA", "PBM E-score": -0.172},
      {"sequence": "ATTCTCGA", "PBM E-score": 0.168},
      {"sequence": "CCCTCGTA", "PBM E-score": 0.477},
      {"sequence": "AGTGCGTA", "PBM E-score": 0.14},
      {"sequence": "ACGAGCTA", "PBM E-score": 0.39},
      {"sequence": "ATATACGA", "PBM E-score": 0.49},
      {"sequence": "ATCGCTCC", "PBM E-score": 0.185},
      {"sequence": "GCCTCGAA", "PBM E-score": 0.0731},
      {"sequence": "ATACGACC", "PBM E-score": 0.473},
      {"sequence": "AAGTTCGT", "PBM E-score": 0.319},
      {"sequence": "AGTATTTA", "PBM E-score": -0.0192},
      {"sequence": "TGAACAAA", "PBM E-score": 0.165},
      {"sequence": "ACTATCCT", "PBM E-score": -0.133},
      {"sequence": "GGTATAGA", "PBM E-score": -0.0121},
      {"sequence": "GGTATAAC", "PBM E-score": 0.0372},
      {"sequence": "ACGAGGGC", "PBM E-score": 0.374},
      {"sequence": "ACATACGG", "PBM E-score": 0.321},
      {"sequence": "AGGTATAA", "PBM E-score": 0.211},
      {"sequence": "CTCTACGA", "PBM E-score": 0.37},
      {"sequence": "ACAATCGC", "PBM E-score": 0.226},
      {"sequence": "AATGTGCT", "PBM E-score": 0.00418},
      {"sequence": "GGAACGAA", "PBM E-score": 0.489},
      {"sequence": "ACATACGC", "PBM E-score": 0.221},
      {"sequence": "CCGAGAAC", "PBM E-score": 0.204},
      {"sequence": "CCTCGTTA", "PBM E-score": 0.402},
      {"sequence": "AGGACCAA", "PBM E-score": -0.168},
      {"sequence": "ACCGCTAA", "PBM E-score": 0.144},
      {"sequence": "AAAGACGC", "PBM E-score": -0.118},
      {"sequence": "CGGGTCTC", "PBM E-score": 0.00746},
      {"sequence": "CAGTCTAA", "PBM E-score": 0.0425},
      {"sequence": "AACGAGGT", "PBM E-score": 0.447},
      {"sequence": "CGGTATAA", "PBM E-score": 0.161},
      {"sequence": "TAGAACTA", "PBM E-score": -0.0234},
      {"sequence": "CAGGTACC", "PBM E-score": -0.126},
      {"sequence": "GCCCTATA", "PBM E-score": -0.00087},
      {"sequence": "CTTTTGCC", "PBM E-score": -0.0531},
      {"sequence": "ATAAGCGA", "PBM E-score": 0.332},
      {"sequence": "GTCGCAGA", "PBM E-score": 0.123},
      {"sequence": "CAGATGGA", "PBM E-score": 0.0554},
      {"sequence": "CAAGGGTA", "PBM E-score": -0.0852}
    ]}
  ]
}
